# Screening results deposited in PubChem by National Center for Advancing Translational Sciences (NCATS).
# LmPK inhibitor = blocks Leishmania mexicana pyruvate kinase activity. hit rate 0.37% among 290,000. Q27686. Potency, µM (highest dose often 57.5 µM), inactives show top-dose activity change, negative = inhibition, most hits filed as inhibitors. purified LmPK, Kinase-Glo ATP luminescence, 1 h; also: potency is read from the fitted curve at half-maximal effect; % is scaled to controls: 0 for no effect and ±100 for the full control effect
# Target sequence (Q27686 whole entry, looked up): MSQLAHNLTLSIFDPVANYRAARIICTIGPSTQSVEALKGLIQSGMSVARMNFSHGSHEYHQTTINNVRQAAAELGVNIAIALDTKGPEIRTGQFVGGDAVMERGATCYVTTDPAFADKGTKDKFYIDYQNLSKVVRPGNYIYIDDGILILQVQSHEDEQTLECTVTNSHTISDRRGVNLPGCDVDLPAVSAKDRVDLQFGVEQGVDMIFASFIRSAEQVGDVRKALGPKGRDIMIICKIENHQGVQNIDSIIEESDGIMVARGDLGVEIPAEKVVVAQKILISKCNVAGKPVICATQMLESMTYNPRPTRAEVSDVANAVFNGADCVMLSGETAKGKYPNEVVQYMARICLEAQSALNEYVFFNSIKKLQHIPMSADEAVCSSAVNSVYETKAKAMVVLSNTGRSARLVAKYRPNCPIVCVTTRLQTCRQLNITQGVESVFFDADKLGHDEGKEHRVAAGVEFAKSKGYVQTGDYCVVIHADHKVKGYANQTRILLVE
#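 ATP generated from ADP (0.1 mM) and PEP (0.5 mM) by 0.1 nM LmPK over 1 h at room temperature (pH 7.2 imidazole buffer) was detected by coupled luciferase luminescence. Values were normalized to uninhibited and no-enzyme wells.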
# FBPA Giardia inh = inhibitors of Giardia lamblia fructose-1,6-bisphosphate aldolase; purified Giardia FBPA; Potency, µM (top dose mostly 59.6 µM), for the others: top-dose activity, negative = inhibition, hits mostly inhibitors; hit rate 0.71% among 290,000; also: potency is read from the fitted curve at half-maximal effect; % is scaled to controls: 0 for no effect and ±100 for the full control effect; nearly all actives have a fitted effect of over 55% in size
#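 Giardia FBPA (40 nM reagent) was preincubated 10 min at RT with compound (up to 57.5 uM final), then substrate plus GAPDH/TPI/NAD/arsenate coupling system with diaphorase/resazurin was added; resorufin fluorescence (525/598 nm) was read after 20 min.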
# Cycloheximide cs = counter-screen for Shiga toxin inhibitors: cycloheximide protein synthesis inhibition. cell reporter, cycloheximide protein synthesis inhibition counterscreen. max response, %. hit rate 12% among 300,000; in the data active = max response mostly above about 13%, no sharp cut-off; inactive = mostly below about 14%; also: read at 38.3 µM for the half of the compounds with a filed dose; 0% is about no effect
# Shiga toxin inh = Shiga toxin inhibition. Vero cells, Shiga toxin protein synthesis inhibition reporter. inhibition, % at 38.7 µM. AID 2315. hit rate 9.2% among 290,000; in the data active = inhibition mostly above about 28%, no sharp cut-off; inactive = mostly below about 43%; also: 0% is about no effect
# TbPYK inhibitor = T. brucei pyruvate kinase inhibition | Q57TT1 | TbPYK enzyme, Kinase-Glo Plus ATP luminescence, 45 min | Potency, µM (series often up to 76.8 µM), without a hit: at the top dose activity, negative = inhibition, hits mostly inhibitors | hit rate 0.12% among 410,000; also: potency is read from the fitted curve at half-maximal effect; % is scaled to controls: 0 for no effect and ±100 for the full control effect; nearly all actives have a fitted effect of over 50% in size
#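 Enzyme and substrate buffer are dispensed first and compound is pin-transferred. ADP at 130 uM final then starts the reaction, which runs 45 min at room temperature. Detection reagent is added for 10 min before luminescence is imaged.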
# Sm TGR inh = blocks Schistosoma mansoni thioredoxin glutathione reductase | hit rate 3% among 360,000 | Potency, µM (top dose mostly 114 µM), for inactives: top-dose activity change, negative = inhibition, hits mostly inhibitors | AID 485364 | purified TGR, DTNB reduction, TNB absorbance 405 nm; also: potency is read from the fitted curve at half-maximal effect; % is scaled to controls: 0 for no effect and ±100 for the full control effect; nearly all actives have a fitted effect of over 60% in size
#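 TGR 20 nM + NADPH 100 uM (dispensed conc.), cpd preinc 15 min RT; start with NADPH (500 uM addition) then DTNB (15 mM addition). Kinetic TNB absorbance, 405 nm filter. Four-parameter Hill fit across titration.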
# Numbers without * were called inactive; u = inconclusive; x = no result given; [ ] = remark or other dose. This excerpt belongs to a sample that is enriched for hits. Unless noted, calls follow the shape of the dose curve; as a rule, active = well fitted curve in the direction sought with a large enough effect; inconclusive = small, poorly fitted or top-dose-only effect, or another doubt; inactive = no such curve, though single readings can be large; an effect the other way counts as inactive or inconclusive.
SMILES,LmPK inhibitor,FBPA Giardia inh,Cycloheximide cs,Shiga toxin inh,TbPYK inhibitor,Sm TGR inh
Cc1ccc(OCC(=O)N2CCCCCC2)c(C)c1,-4.8%,7.6%,10.4*,36.8,-1.1%,9.5%
Cc1ccc(-c2nc(Nc3ccc(N4CCOCC4)cc3)c3ccccc3n2)cc1,2.2%,-19.3%,15.9,52.4*,-1.9%,-5.8%
O=C(NCc1ccccc1)c1nc(S(=O)(=O)Cc2ccc(F)cc2)ncc1Cl,x,x,x,x,0.8%,5.01µM*
O=C(Nc1sc2c(c1C(=O)O)CCC2)c1ccco1,-8.8%,-21.0%,6.2,31.7,-5.8%,2.9%
CCN(CC)CC(=O)Nc1c(C)cc(C(C)(C)C)cc1C,6.6%,-8.6%,32.0*,39.6*,0.0%,0.3%
Cc1cc(NC(=O)COc2ccc3ccccc3c2)no1,4.3%,10.9%,31.4*,26.6,-1.8%,-1.6%
C=CCN(Cc1cn(C)nc1-c1cccc(Cl)c1)C1CCS(=O)(=O)C1 (stereo not drawn),1.7%,0.5%,1.1,-11.5,-5.3%,28.2µM*
CC(/C=C/c1ccco1)=N\NC(=O)c1cc(Cl)ccc1O,20.1%,-27.4%,26.8*,91.2*,-6.5%,8.91µM*
CCCCCOc1ccc(CSc2ncn[nH]2)cc1,6.1%,0.0%,39.4*,71.9*,-10.5%,3.9%
COc1ccc(-c2c(C)c3ccc(O)c(CN4CCCCC4)c3oc2=O)cc1OC,x,x,x,x,-7.7%,u
Cc1ccc2nc(SCc3nc(-c4ccc(Cl)cc4)no3)[nH]c2c1,x,x,x,x,4.2%,9.2%
CCOC(=O)c1sc(NC(=O)c2cncc(Br)c2)nc1C,-3.6%,6.3%,15.0,56.5*,x,-28.3%
Nc1ccc(Br)cc1-c1nc2ccccc2[nH]c1=O,5.1%,0.9%,20.4,75.0*,-0.5%,-3.0%
Cc1ccc(OCC(=O)Nc2cccc3ccccc23)c([N+](=O)[O-])n1,x,x,x,x,2.7%,x
Cc1ccccc1/C=c1\s/c(=C\C(=O)C(C)(C)C)[nH]c1=O,3.1%,-0.7%,24.1*,42.3,-9.5%,-4.7%
COC(=O)CCCC1=CC2=CC(=O)C(C)(OC(=O)c3cccs3)C(=O)C2=CN1Cc1ccccc1 (stereo not drawn),-2.1%[11.5 µM],u,1.9,-3.5,1.3%,-3.0%
CC1(C)Cc2c(cnn2-c2ccc(F)cc2)C(NC(=O)CCn2cncn2)C1 (stereo not drawn),-5.9%,x,25.1*,16.2,3.7%,-18.5%
CC1CCN(C2CC(=O)N(c3ccc(Br)cc3Br)C2=O)CC1 (stereo not drawn),3.6%,0.4%,-1.7,-1.3,-1.5%,20µM*
Cc1cc(NC(=O)c2ccc3c(c2)OCCO3)ccc1NC(=O)c1cc2ccccc2o1,-0.7%,-6.0%,15.8*,71.1*,1.1%,x
CCc1ccccc1NC(=O)c1ccc2nc(C(C)C)oc2c1,x,x,x,x,-1.1%,-0.8%
Cc1ccc(C(=O)N(C)c2ccc(OCC(=O)N3c4ccc(C)cc4C4CN(C)CCC43)cc2)cc1 (stereo not drawn),6.2%,-5.9%,36.7*,50.9,-2.2%,u
Cn1c(=O)c(=O)n(C)c2cc(NS(=O)(=O)c3ccc(Br)cc3)c(Cl)cc21,x,x,x,x,1.9%,3.3%
O=C(Nc1cc(Cl)ccc1Cl)c1ccc(-c2ccccc2)cc1,-4.2%,7.3%,17.2*,34.8,-8.9%,-6.3%
CCCN(CCC)S(=O)(=O)c1ccc(C(=O)Nc2ccc(OCC(=O)N3CCOCC3)cc2)cc1,0.2%,-5.8%,-5.6,4.5,x,3.9%
O=C(CSc1nc2ccccc2s1)CSc1nc2ccccc2s1,-2.2%,-8.4%,-0.6,-19.0,-1.4%,-11.5%
SMILES,LmPK inhibitor,FBPA Giardia inh,Cycloheximide cs,Shiga toxin inh,TbPYK inhibitor,Sm TGR inh
Nc1ccc(S(=O)(=O)NC2(C(F)(F)F)NC(=O)N(Cc3ccccc3)C2=O)cc1 (stereo not drawn),-2.1%,0.6%,14.7,54.9,-6.6%,5.7%
CC(=O)c1cc2c(cc1NC(=O)CN(C)S(=O)(=O)c1cccs1)OCO2,x,x,x,x,-17.6%,x
COC(=O)CCC(=O)OC1(C)C(=O)C=C2C=C(C3CC3)OC=C2C1=O (stereo not drawn),x,-13.3%,x,x,x,x
COc1ccc(C(=O)N2CCCC(Nc3ccc(C)c(C)c3)C2)cc1F (stereo not drawn),1.6%,2.8%,29.6*,47.2,3.1%,-6.2%
COCCn1c(C)cc(/C=C(\C#N)C(=O)OCC(=O)Nc2ccc(S(N)(=O)=O)cc2)c1C,x,x,x,x,-3.7%,39.8µM*
O=C(Nc1cccc(F)c1)Nc1ccc2c(c1)OCO2,-9.1%,-2.5%,59.1*,85.0*,-3.4%,-17.7%
COCCNC(=O)c1cc2sc3ccccc3c2s1,0.3%,-6.4%,57.7*,89.2*,5.0%,-9.3%
CCOc1ccc2nc(SCc3ccccc3C#N)sc2c1,6.4%,-1.1%,70.7*,174.3*,3.4%,12.0%
Cc1cccc(-c2nc(=S)c3c(o2)CCCC3)c1,-11.4%,u,48.5*,129.5*,-3.0%,-3.7%
CCn1cc(C(=O)N(C)c2ccc(C(C)C)cc2)c2cc(OC)c(OC)cc2c1=O,x,x,x,x,4.4%,11.9%
Clc1nc2ccccc2cc1/C=N/Nc1nc2ccccc2[nH]1,-24.4%,4.5%,40.8*,21.4,-5.0%,2.2%
COc1ccc(OC)c(Nc2ncnc3c2cnn3-c2cccc(C)c2)c1,2.7%,-1.1%,6.4,12.6,1.7%,1.5%
CCN1C(=O)/C(=C/c2ccc3c(c2)CCN3CCCCl)C(=O)NC1=S,-22.3%,-16.9%,0.4,7.9,u,8.91µM*
Cc1ccc(NC(=O)N(C)c2ccccc2)cc1,0.7%,8.5%,17.1*,48.0*,-2.1%,-0.2%
Cc1ccccc1S(=O)(=O)N1C[C@H]2[C@H]3C(=O)N(c4ccccc4)C(=O)[C@H]3CC(=O)[C@H]2[C@@H]1c1ccc(Cl)cc1,x,x,x,x,3.0%,x
CC(=O)c1cccc(NC(=S)Nc2ccc(F)cc2)c1,2.2%,-9.7%,13.0*,18.9,1.3%,u
CCN1C(=O)S/C(=C/c2cn(C)c3ccccc23)C1=O,-6.4%,12.7%,27.1*,43.7*,-4.5%,-0.3%
COc1ccc(-c2nc3c(n2O)CCC/C3=N\O)cc1,-15.0%,-21.2%,27.3*,76.7,-7.5%,-2.9%
CCOc1ccc(S(=O)(=O)Nc2cccc(C(=O)NCC(c3ccccc3)N(C)C)c2)cc1 (stereo not drawn),x,x,x,x,-17.3%,2.0%
O=C(O)c1cc(N/N=C/c2ccc(N3CCOCC3)cc2)ccc1Cl,2.3%,1.3%,59.4*,136.9*,-5.1%,u
CC(=O)OC1CCC2(C)C(=CCC3C2CCC2(C)C(C(C)=O)CCC32)C1 (stereo not drawn),x,x,x,x,2.2%,x
CCc1ccc(N=C2N=C(N)c3ccccc32)cc1,-6.0%,-4.1%,31.8*,54.2*,2.0%,-1.7%
CCCn1cnc2c(sc3nc4c(cc32)CSC(C)(C)C4)c1=O,0.6%,-5.0%,24.9*,36.9*,1.0%,-20.3%
NS(=O)(=O)c1ccc(NC(=S)NC(=O)c2ccc(-c3ccccc3)cc2)cc1,-6.0%,11.8%,-3.7,-8.8,0.2%,-5.8%
Cc1cc(NC(=O)c2cc(Cl)ccc2Cl)ccc1-c1cc2ccccc2oc1=O,x,x,x,x,1.0%,1.0%
